Screening results (PubChem BioAssay)
A selection: hits, their analogues and other compounds. The true share with any hit is near 1.4%.
Glioma ERSR ind – ER stress response induction in glioma. U87-MG GRP78 promoter luciferase reporter, 16 h. Potency, µM, most hits filed as activators. 420,000 compounds, 0.02% hits. AID 602332; also: series mostly up to about 76 µM; nearly all actives have a fitted effect of over 35% in size
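ERSR induction read as luciferase luminescence (Bright-Glo, 10 min at room temperature) in stably transfected human U87-MG glioma cells exposed to compounds for 16 h, using GRP78 as sensor.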
KCNH2 3.1 block – blocks the human KCNH2 3.1 channel isoform; U2OS KCNH2 3.1, thallium flux FluxOr; active compounds read low; activity change, % (tested at about 1.8 µM); 340,000 compounds, 0.95% hits; AID 720553;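 active = maximum activity change below -70%; inconclusive = maximum activity change from -70% to -50%; inactive = maximum activity change above -50%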;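 also: thallium influx rate constant from kinetic fluorescence after stimulation buffer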
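Thallium flux read-out: FluxOr dye with Red40 quencher in HBSS/HEPES, 45 min at RT. Rate constants from kinetic reads were normalized to positive and negative DMSO controls. Cells: U2OS virally expressing the 3.1 isoform.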
RXFP1 ag – agonists of human relaxin receptor RXFP1. Q9HBX9. Potency, µM (series often up to 57.5 µM), hits mostly activators. HEK293T-RXFP1 cAMP TR-FRET, 30 min; response scale: percent of porcine relaxin response, buffer zero. 370,000 compounds, 0.3% hits. AID 2676; also: nearly all actives have a fitted effect of over 60% in size
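cAMP rise read by TR-FRET after 30 min, 37C compound exposure (up to 58 uM) in RXFP1-transfected HEK293 cells with Ro 20174 present. EC50 from Hill-equation fits, with 29 nM porcine relaxin as 100% and buffer as basal.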
PTHR1 ag – activates the human parathyroid hormone receptor PTHR1. Potency, µM (top dose mostly 115 µM), most hits filed as activators. HEK293 GP2 PTHR1 cells, GloSensor cAMP luminescence, 1 h. 410,000 compounds, 0.075% hits; also: nearly all actives have a fitted effect of over 55% in size
Target sequence (Q03431 whole entry, looked up): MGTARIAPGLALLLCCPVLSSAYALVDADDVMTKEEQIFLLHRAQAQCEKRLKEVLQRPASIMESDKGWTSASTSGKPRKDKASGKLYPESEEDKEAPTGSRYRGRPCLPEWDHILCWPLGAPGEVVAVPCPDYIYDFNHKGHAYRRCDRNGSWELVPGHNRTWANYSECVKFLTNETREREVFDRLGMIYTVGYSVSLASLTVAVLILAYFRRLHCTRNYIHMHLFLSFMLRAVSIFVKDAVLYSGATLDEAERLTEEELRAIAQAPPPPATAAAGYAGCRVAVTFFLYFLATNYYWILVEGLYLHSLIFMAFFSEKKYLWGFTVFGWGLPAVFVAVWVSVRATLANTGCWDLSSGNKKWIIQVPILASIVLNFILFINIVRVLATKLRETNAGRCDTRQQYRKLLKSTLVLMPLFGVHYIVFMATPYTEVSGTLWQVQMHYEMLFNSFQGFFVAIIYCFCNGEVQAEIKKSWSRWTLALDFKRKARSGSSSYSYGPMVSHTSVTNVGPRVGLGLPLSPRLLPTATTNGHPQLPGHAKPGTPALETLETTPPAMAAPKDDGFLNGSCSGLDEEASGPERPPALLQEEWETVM
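HEK-293-derived GP2 cells expressing PTHR1 and a GloSensor cAMP reporter, 3,000/well, plated overnight, given luciferin plus IBMX (each 0.5 mM as added) for 1 h at 37 °C, then compound for 1 h at 37 °C. Luminescence was read after 15 min at room temperature.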
RXFP1 antag – antagonists of human relaxin receptor RXFP1; activity change, negative = inhibition, % at 57.5 µM; 350,000 compounds, 0.59% hits; HEK293-RXFP1, relaxin-stimulated cAMP HTRF, 30 min; active compounds read low;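 active = activity change of -60% or lower, but not beyond a set lower limit; inconclusive = change between -60% and -40%, or beyond the set limit; inactive = change above -40%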
KCNH2 WT inh – blocks the wildtype human KCNH2 potassium channel; Q12809; U2OS, BacMam KCNH2, thallium flux FluxOr; active compounds read low; activity change, % at 1.84 µM; 340,000 compounds, 0.37% hits;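 active = maximum activity change below -70%; inconclusive = maximum activity change between -70% and -50%; inactive = maximum activity change above -50%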
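U2OS cells were transduced with wild-type KCNH2 virus (2.03 x 10^8 / mL) for 4 h at room temperature, then cultured overnight at 37 C. Thallium flux was read with FluxOr dye. Rate constants were normalized to DMSO controls.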
Each line names hits and unclear results; the compound was inactive in the other large screens; ! = repeats disagree. Unless noted, calls follow the shape of the dose curve; as a rule, active = well fitted curve in the direction sought with a large enough effect; inconclusive = small, poorly fitted or top-dose-only effect, or another doubt; inactive = no such curve, though single readings can be large; an effect the other way counts as inactive or inconclusive.

COc1cc(NC(=O)c2ccccc2F)ccc1NC(=O)c1cc2ccccc2o1	KCNH2 3.1 block -71
CN(C)c1ccc(-c2csc(C(C)(O)c3ccccc3)n2)cc1 (stereo unspecified)	none (no result: KCNH2 3.1 block, RXFP1 ag, RXFP1 antag, KCNH2 WT inh)
O=C(C1CCN(S(=O)(=O)c2ccc3ccccc3c2)CC1)N1CCN(c2ncccn2)CC1	none
Fc1ccc2c(c1)C(c1ccc(N3CCOCC3)cc1)=NNC(c1cccs1)=N2	none
Cc1cc(NS(=O)(=O)c2ccc(C3CCCCC3)cc2)no1	none
O=[N+]([O-])c1ccc(OCC(O)CN(C2CCCCC2)C2CCCCC2)cc1 (stereo unspecified)	KCNH2 3.1 block -106, KCNH2 WT inh -70
CCOc1cccc(-c2c(C(=O)N/N=C(\C)c3ccncc3)nnn2-c2nonc2N)c1	RXFP1 antag -62
Cc1nn(CC(=O)NCCCN2CCC(Cc3ccccc3)CC2)c(=O)c2cc(-c3ccccc3)nn12	KCNH2 3.1 block -103.0, KCNH2 WT inh -86.6
CCCC1(c2ccccc2)NC(=O)N(CC(=O)Nc2sc(-c3ccccc3)cc2C(=O)OCC)C1=O (stereo unspecified)	RXFP1 ag 28.2µM
COC(=O)c1ccc(NC(=O)C(=O)NCC(c2cccnc2)N2CCc3ccccc32)cc1 (stereo unspecified)	none (no result: KCNH2 3.1 block, KCNH2 WT inh)
Cc1ccc(S(=O)(=O)Nc2ccc3c(c2)nc(CCN2CCCCC2)n3C)cc1	KCNH2 3.1 block inconclusive
O=C(c1cccc(Cl)c1)N1c2nc(-c3ccco3)nn2C2(CCCCC2)[C@@H]2CCCC[C@@H]21	none (no result: KCNH2 3.1 block, KCNH2 WT inh)
O=[N+]([O-])c1ccc(COc2ccccc2CN2CCCC2)cc1	none (no result: RXFP1 ag, RXFP1 antag)
COc1cc(NC(=O)c2cc3ccccc3o2)ccc1NC(=O)c1ccco1	KCNH2 3.1 block -81
Cc1ccc(S(=O)(=O)Nc2ccc3c(c2)nc(CCN2CCOCC2)n3C)cc1	none
O=S(=O)(/C(=C\c1ccc(C(F)(F)F)cc1)c1nc2ccccc2[nH]1)c1ccccc1	RXFP1 antag -77 (no result: RXFP1 ag)
O=C(Nc1ccc(N2CCN(C(=O)c3ccccc3)CC2)cc1)c1ccc2c(c1)OCCO2	none
Cc1cc(C)cc(NC(=O)CN2CCc3cc4c(cc3C2C)OCCCO4)c1 (stereo unspecified)	RXFP1 antag -62.2
COc1ccc(CNC(=O)C2(CC3CC(c4ccccc4)=NO3)CCN(C(=O)Cc3ccc(F)cc3)CC2)cc1 (stereo unspecified)	KCNH2 3.1 block -72.0 (no result: RXFP1 ag, RXFP1 antag)
NC(N)=N[C@@H](CCC(=O)O)C(=O)O	none (no result: KCNH2 3.1 block, RXFP1 ag, PTHR1 ag, RXFP1 antag, KCNH2 WT inh)
Oc1ccc(/C=N/N(Cc2ccccc2)c2ccccc2)c(O)c1O	RXFP1 antag -92
COc1cccc(C(=O)CN2C3=NCCCN3c3ccccc32)c1	KCNH2 3.1 block -92.6
CCc1cc2c(=O)c(-c3nc4ccccc4n3C)coc2c(CN2CCCCC2)c1O	none
CCC(=O)N(CCC(Cc1ccccc1)c1ccc2c(c1)OCO2)Cc1ccccc1F (stereo unspecified)	KCNH2 3.1 block -79.2
O=C(O)CCCCCn1c(SCc2cc(=O)n3cc(Cl)ccc3n2)nc2ccsc2c1=O	RXFP1 ag inconclusive
CC(=O)NCCNc1nc(-c2ccccc2Cl)nc2ccccc12	none (no result: KCNH2 3.1 block, RXFP1 ag, PTHR1 ag, RXFP1 antag, KCNH2 WT inh)
COc1ccc(Cn2c(SCC(=O)N(C)Cc3ccccc3)nc3ccccc32)cc1	none (no result: KCNH2 3.1 block, RXFP1 antag, KCNH2 WT inh)
Cc1cc(C)n(-c2ccc([N+](=O)[O-])cc2)n1	KCNH2 3.1 block -106.8
CN(C(=O)CSc1nc2scc(-c3ccccc3)c2c(=O)[nH]1)c1ccccc1	RXFP1 antag -64.3 (no result: RXFP1 ag)
CCCn1c(SCC(=O)NCCc2ccccc2)nnc1C(C)C	none
CCN(CC1CCCN(CCc2cccc(F)c2)C1)C(=O)c1ccoc1C (stereo unspecified)	none (no result: RXFP1 ag)
O=S(=O)(c1ccccc1)N1CCC(c2ccncc2)CC1	RXFP1 antag -106 (no result: KCNH2 3.1 block, KCNH2 WT inh)
O=C(C1CCN(S(=O)(=O)c2ccc(-n3cnnn3)cc2)CC1)N1CCN(c2ccccc2)CC1	none
CCOc1ccc(N2C(=O)CC(N3CCc4ccccc43)C2=O)cc1 (stereo unspecified)	none
COc1ccc(C2=Nc3ccc(C)cc3C(c3ccccc3)N2CC(=O)NN)cc1 (stereo unspecified)	KCNH2 3.1 block -189.6, PTHR1 ag inconclusive
CCC/C=C/c1ccc(CN2C(CC(C)C)C(=O)N(Cc3cn(CC4CCCCC4)nn3)CCS2(=O)=O)cc1 (stereo unspecified)	none (no result: RXFP1 ag)
N=c1c(C(=O)NCc2ccc(F)cc2)cc2c(=O)n3ccccc3nc2n1CC1CCCO1 (stereo unspecified)	KCNH2 3.1 block -86.0, PTHR1 ag inconclusive, KCNH2 WT inh -122.3 (no result: RXFP1 antag)
Cc1ccc(CN2CCN(CCCn3cnc4c(OCc5ccccc5)ncnc43)CC2)cc1	KCNH2 3.1 block -97, KCNH2 WT inh -127 (no result: RXFP1 ag, RXFP1 antag)
CCCC[C@]12Cc3cc(OC)c(OC)cc3C(O1)c1c(cc(-c3ccccc3)oc1=O)O2	none (no result: Glioma ERSR ind, KCNH2 3.1 block, PTHR1 ag, RXFP1 antag, KCNH2 WT inh)
